Values joined by “and” are separate entries in the source; they are usually repeats but may differ in a detail not shown here. Equal values may be shown once. Results filed as inconclusive are left out. Active and inactive are the calls of the source. Unless noted, the call rests on the fitted dose curve; in most records, active means well fitted curve in the direction sought with a large enough effect; inconclusive means small, poorly fitted or top-dose-only effect, or another doubt; inactive means no such curve, though single readings can be large; an effect the other way counts as inactive or inconclusive.

Among the data in PubChem BioAssay (NCATS) are Potency, outcome and max response values, retold here.

Assay [1] has as its target Cytochrome P450 3A4 (Homo sapiens) (UniProt P08684). Briefly: qHTS Assay for Activators of Cytochrome P450 3A4 (AID 885). Further: nearly all actives have a fitted effect of over 65% in size. A digest of the protocol: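 Quantitative HTS format: compounds preincubated with 20nM human CYP3A4 and Luciferin-PPXE substrate at KM, reaction started by NADPH regeneration, stopped after 60 min, luciferase luminescence read 20 min later.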
(In general: In qHTS, concentration-response curves come from the screen itself.)

Assay [2] can be described thus: qHTS for differential inhibitors of proliferation of Plasmodium falciparum line 3D7 (AID 1876). Further: potency means the concentration at half of the fitted maximal effect.
Assay [3] can be described thus: qHTS for differential inhibitors of proliferation of Plasmodium falciparum line W2 (AID 1883).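 Further: potency means the concentration at half of the fitted maximal effect; parasites grown with compound for 72 h before lysis and staining.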 Particulars: Potency: Plasmodium falciparum W2 proliferation inhibition.
Assay [4] is described as follows: Cellular Toxicity (caspase-3) SK-N-SH (AID 661).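 Further: cells exposed to compound for 16 hours; 0% = DMSO basal and 100% = 10 µM staurosporine.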 A digest of the protocol: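 Caspase 3/7 activation is measured as a luminescence increase from aminoluciferin released by substrate cleavage in SK-N-SH cells after 16 hr compound treatment; values are AC50 from concentration-response curves.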
The nature of assay [5]: MultiTox-Fluor Cytotoxicity Assay - LYMP1-001 - Dead Cells (AID 946).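 Further: 0% = DMSO and 100% = tetraoctylammonium bromide.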 A digest of the protocol: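 In this qHTS, 15 uM tetraoctylammonium bromide defined 100% and DMSO defined basal activity. Lymphoblastoid cells (LYMP1-001, 2500 per well) received compound for 16 hr at 37 C before a fluorogenic dead-cell substrate readout at 485/520 nm.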
Assay [6] concerns the target Glucocorticoid receptor (Homo sapiens) (UniProt P04150). Briefly: qHTS assay for small molecule antagonists of glucocorticoid receptor signaling (AID 588533; active means well fitted inhibition curve with a large enough effect in the signal ratio, with a control signal flat, not every such curve was filed as active; the % refers to the signal ratio;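 further: cells stimulated with 2 nM dexamethasone as agonist; on the % scale 0 is the no-effect control and ±100 the full control effect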). The procedure, abridged: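 Antagonist-mode qHTS: compound titrations added to GRE-bla HeLa cells, then dexamethasone 2 nM final; 18 h, 37 C. CCF4 FRET fluorescence normalized to dexamethasone and DMSO; IC50 from Hill fit.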

The nature of assay [7]: qHTS assay for small molecule antagonists of peroxisome proliferator-activated receptor delta signaling (AID 588535; active means well fitted inhibition curve with a large enough effect in the signal ratio, with a control signal flat, not every such curve was filed as active; the % refers to the signal ratio;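 on max response: cells co-treated with a PPAR-delta agonist as stimulator during compound exposure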). The settings on record: HEK293T PPARd-UAS-bla, beta-lactamase FRET ratio, 18 h; 460 nm channel. A digest of the protocol: (§1)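 Cells were seeded at 4000 per well in assay medium containing 2% charcoal/dextran FBS and held 5 hrs at 37 C. Compounds were then added for 18 hrs. CCF4 substrate was applied for 2 hrs at room temperature before fluorescence reading.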

The target of assay [8] is Peroxisome proliferator-activated receptor delta (Homo sapiens) (UniProt Q03181). The description is as above. The procedure, abridged: as §1
For assay [9], the target named is Peroxisome proliferator-activated receptor gamma (Homo sapiens) (UniProt P37231). As to the kind of experiment: qHTS assay for small molecule antagonists of peroxisome proliferator-activated receptor gamma signaling (AID 588537; active means well fitted inhibition curve with a large enough effect in the signal ratio, with a control signal flat, not every such curve was filed as active; the % refers to the signal ratio;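 further: reporter cells co-stimulated with 50 nM rosiglitazone agonist during compound treatment; % of control where 0% means no effect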). The procedure, abridged:
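Step one: plate 3000 HEK293 UAS-bla cells per well in medium with 1% stripped serum and hold 6-6.5 h at 37 C. Step two: add compound and 50 nM agonist for 16 h. Step three: CCF4 loading, fluorescence read.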

The target in assay [10] is Nuclear receptor subfamily 1 group I member 2 (Homo sapiens) (UniProt O75469). As to the kind of experiment: Dual reporter qHTS for agonist of Pregnane X Receptor (hPXR) against the NCATS DSHEA and TCM libraries: Luminescence readout (AID 1920059). Further: 0% is about no effect. The procedure, abridged:
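hPXR-Luc HepG2 cells, 2000/well in 5% charcoal-stripped FBS medium, attached 5 h, then exposed 24 h at 37C to compounds. Viability by CellTiter-Fluor, then luciferase luminescence with ONE-Glo.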

Assay [11] concerns the target Bile acid receptor (Homo sapiens) (UniProt Q96RI1). As to the kind of experiment: qHTS assay for small molecule antagonists of farnesoid X receptor signaling (AID 588526; calls by dose curve; further: on the % scale 0 is the no-effect control and ±100 the full control effect). A digest of the protocol: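 Antagonist mode: titrated compounds tested against chenodeoxycholic acid stimulation (normalized to 50 uM CDCA and DMSO) in GeneBLAzer HEK293T cells for 16 h. Beta-lactamase read by CCF4 fluorescence; IC50 from Hill fits.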

In assay [12] the target is Nuclear receptor subfamily 1 group I member 2 (Rattus norvegicus) (UniProt Q9R1A7). Briefly: qHTS assay for small molecule activators of the rat pregnane X receptor (rPXR) signaling pathway (AID 651751; call rule not given here; further: 0% is about no effect). The settings on record: rPXR reporter cells, luciferase (One-Glo), 24 h.
A short description of assay [13]: qHTS assay for small molecule activators of the human pregnane X receptor (PXR) signaling pathway (AID 720659; call rule not given here; further: 0% is about no effect).
Assay [14] in a line: Validation screen for inhibitors of Lassa infection (AID 463096; calls by dose curve; further: on the % scale 0 is the no-effect control and ±100 the full control effect).

Sequence of Glucocorticoid receptor (Homo sapiens) (P04150 whole entry, looked up): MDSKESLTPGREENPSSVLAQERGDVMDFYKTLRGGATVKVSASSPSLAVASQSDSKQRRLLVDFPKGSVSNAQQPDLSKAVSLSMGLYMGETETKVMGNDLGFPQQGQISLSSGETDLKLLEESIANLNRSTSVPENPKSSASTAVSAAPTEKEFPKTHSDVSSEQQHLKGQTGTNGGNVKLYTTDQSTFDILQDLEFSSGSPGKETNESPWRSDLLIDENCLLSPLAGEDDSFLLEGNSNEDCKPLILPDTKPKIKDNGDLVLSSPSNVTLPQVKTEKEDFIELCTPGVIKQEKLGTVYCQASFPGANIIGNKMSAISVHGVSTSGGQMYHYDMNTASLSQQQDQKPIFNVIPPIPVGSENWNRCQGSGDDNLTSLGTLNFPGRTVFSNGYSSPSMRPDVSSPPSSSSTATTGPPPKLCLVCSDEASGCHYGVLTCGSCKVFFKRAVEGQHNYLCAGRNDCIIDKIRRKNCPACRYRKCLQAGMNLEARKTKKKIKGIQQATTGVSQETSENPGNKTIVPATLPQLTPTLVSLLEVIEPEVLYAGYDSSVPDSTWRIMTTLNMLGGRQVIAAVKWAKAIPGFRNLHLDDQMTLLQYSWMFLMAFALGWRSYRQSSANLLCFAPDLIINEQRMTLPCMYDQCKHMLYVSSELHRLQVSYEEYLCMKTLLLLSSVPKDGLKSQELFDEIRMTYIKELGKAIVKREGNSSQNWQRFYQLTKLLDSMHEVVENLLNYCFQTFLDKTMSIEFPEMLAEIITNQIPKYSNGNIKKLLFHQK
Sequence of Nuclear receptor subfamily 1 group I member 2 (Rattus norvegicus) (Q9R1A7 whole entry, looked up): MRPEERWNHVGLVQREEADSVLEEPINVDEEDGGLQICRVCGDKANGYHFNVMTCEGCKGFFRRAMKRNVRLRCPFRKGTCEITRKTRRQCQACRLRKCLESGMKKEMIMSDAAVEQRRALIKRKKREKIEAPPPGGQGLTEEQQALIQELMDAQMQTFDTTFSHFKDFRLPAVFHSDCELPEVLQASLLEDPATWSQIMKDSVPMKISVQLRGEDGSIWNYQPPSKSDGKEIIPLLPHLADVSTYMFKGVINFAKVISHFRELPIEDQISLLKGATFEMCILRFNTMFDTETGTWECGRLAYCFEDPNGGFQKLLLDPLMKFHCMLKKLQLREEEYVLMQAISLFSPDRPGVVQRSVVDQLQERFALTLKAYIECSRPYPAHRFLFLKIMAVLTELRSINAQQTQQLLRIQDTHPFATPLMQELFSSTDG
Sequence of Cytochrome P450 3A4 (Homo sapiens) (P08684 whole entry, looked up): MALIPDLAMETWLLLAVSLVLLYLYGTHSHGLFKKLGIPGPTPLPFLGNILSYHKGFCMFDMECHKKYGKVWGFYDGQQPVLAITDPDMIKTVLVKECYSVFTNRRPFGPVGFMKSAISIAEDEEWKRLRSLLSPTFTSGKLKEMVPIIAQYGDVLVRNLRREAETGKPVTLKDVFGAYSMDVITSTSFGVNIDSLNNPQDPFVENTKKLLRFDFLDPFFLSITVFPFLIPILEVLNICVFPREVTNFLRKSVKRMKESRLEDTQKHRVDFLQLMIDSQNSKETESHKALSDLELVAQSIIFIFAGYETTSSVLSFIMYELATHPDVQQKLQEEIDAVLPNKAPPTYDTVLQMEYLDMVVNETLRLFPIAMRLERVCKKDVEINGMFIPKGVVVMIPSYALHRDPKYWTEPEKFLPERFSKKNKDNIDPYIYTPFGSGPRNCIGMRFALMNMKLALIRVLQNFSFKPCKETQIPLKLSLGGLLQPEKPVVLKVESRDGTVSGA
Sequence of Peroxisome proliferator-activated receptor delta (Homo sapiens) (Q03181 whole entry, looked up): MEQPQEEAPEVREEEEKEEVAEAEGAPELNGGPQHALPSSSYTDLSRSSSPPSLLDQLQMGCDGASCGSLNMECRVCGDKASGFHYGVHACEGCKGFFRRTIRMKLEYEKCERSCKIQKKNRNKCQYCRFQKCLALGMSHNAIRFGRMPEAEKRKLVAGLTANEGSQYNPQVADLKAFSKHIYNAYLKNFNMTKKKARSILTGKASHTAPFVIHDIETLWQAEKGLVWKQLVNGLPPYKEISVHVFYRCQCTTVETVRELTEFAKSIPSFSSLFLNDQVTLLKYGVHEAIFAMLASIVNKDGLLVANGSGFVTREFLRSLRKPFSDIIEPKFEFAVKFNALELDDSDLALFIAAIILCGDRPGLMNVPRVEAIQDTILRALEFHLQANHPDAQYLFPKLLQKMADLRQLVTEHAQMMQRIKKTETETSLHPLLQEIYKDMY
Sequence of Bile acid receptor (Homo sapiens) (Q96RI1 whole entry, looked up): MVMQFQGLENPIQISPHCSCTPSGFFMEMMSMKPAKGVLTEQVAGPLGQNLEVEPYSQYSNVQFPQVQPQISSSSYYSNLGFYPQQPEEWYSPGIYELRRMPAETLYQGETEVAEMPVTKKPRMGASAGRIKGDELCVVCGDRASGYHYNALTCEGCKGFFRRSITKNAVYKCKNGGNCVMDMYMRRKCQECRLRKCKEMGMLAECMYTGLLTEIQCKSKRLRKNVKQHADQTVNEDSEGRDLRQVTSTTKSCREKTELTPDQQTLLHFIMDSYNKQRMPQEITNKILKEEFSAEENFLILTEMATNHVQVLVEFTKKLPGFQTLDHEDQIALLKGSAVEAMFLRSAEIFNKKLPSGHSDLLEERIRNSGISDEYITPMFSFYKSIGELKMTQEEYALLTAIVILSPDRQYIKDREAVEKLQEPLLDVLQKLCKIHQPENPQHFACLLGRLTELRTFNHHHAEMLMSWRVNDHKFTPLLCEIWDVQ
Sequence of Peroxisome proliferator-activated receptor gamma (Homo sapiens) (P37231 whole entry, looked up): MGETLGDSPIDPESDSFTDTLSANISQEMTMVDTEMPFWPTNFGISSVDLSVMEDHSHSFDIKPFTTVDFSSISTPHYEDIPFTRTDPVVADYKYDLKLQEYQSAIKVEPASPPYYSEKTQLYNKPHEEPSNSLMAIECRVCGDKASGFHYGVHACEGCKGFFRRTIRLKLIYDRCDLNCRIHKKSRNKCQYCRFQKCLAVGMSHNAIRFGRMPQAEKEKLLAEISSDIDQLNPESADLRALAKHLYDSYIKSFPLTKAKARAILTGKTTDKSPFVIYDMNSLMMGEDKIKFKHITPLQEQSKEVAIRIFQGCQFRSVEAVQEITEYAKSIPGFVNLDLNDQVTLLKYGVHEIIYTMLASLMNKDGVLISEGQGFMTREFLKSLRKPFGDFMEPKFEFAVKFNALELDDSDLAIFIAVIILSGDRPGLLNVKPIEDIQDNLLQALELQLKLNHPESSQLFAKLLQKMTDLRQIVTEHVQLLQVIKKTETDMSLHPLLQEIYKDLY
Sequence of Nuclear receptor subfamily 1 group I member 2 (Homo sapiens) (O75469 whole entry, looked up): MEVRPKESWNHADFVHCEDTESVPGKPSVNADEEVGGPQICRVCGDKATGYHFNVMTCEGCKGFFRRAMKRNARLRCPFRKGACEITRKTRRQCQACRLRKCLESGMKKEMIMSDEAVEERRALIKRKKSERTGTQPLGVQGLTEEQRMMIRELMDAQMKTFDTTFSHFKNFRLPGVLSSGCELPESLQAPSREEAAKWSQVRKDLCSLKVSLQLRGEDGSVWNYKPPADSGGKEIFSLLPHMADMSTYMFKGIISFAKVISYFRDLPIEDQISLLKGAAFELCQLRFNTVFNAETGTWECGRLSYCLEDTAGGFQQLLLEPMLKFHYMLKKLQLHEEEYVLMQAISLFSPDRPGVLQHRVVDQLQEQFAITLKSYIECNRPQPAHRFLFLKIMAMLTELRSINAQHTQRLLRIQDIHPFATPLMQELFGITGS

Turning to `S=C(S)N1CCCC1`, the Potency result in [1] was “inactive”. Moreover, the Potency in [2] is 3.16 µM (active); in [3], 11.2 µM (active).

As for `COC1=CC(=O)O[C@@H](/C=C/c2ccc3c(c2)OCO3)C1`, in assay [4], the result was inactive. In addition, the Potency entry in assay [1], in assay [5], in assay [6], in assay [8], in assay [9] and in assay [10] was “inactive” each time. In addition, the max response in assay [7] was 27.2%.

Turning to `Cc1ccc([N+](=O)[O-])cc1C`, the Potency result in assay [5], in assay [8] and in assay [9] was “inactive” in each case. Further, the call in assay [11] and in [13] was inactive. Moreover, the max response in [7] was -1.38%; in assay [12], 1.14% (inactive) and -0.13% (inactive).

Turning to `C=C(C)C#N`, the call in assay [4], in [11] and in [13] was inactive. Further, the max response in [12] is 2.68% (inactive) and -1.1% (inactive).

Take `COc1cc(OC)c(/C=C2/C(=O)Nc3ccccc32)c(OC)c1`: the Potency entry in [1] is “inactive”. Also, the Potency in assay [3] is 12.6 µM (active).

Regarding `NC(=S)Nc1ccccc1`, the Potency entry in assay [5], in assay [6], in [8] and in assay [9] was “inactive” in each case. Moreover, in [11], the molecule was classed as inactive. In addition, the max response in [7] was -9.7% and -15%.

In the case of `CC(=O)O[C@H]1C[C@@H]2CCC3C(CC[C@@]4(C)[C@H]3C[C@H]([N+]3(C)CCCCC3)[C@@H]4OC(C)=O)[C@@]2(C)C[C@@H]1[N+]1(C)CCCCC1` (stereo partly specified), the Potency in assay [2] was 11.2 µM (active). Moreover, in [14], the Potency entry was “inactive”.

As to `c1ccc2c(c1)CCCC2`, the outcome in assay [11] and in assay [13] was inactive. Further, the Potency result in assay [6] was “inactive”. The max response in assay [12] is -0.477% (inactive).

With `O=NN(c1ccccc1)c1ccccc1`, the molecule was classed as inactive in [4], in assay [11] and in [13]. Moreover, the Potency result in assay [6], in assay [8] and in assay [9] was “inactive” in each case. For the same molecule, the max response in [7] is 35.3%; in assay [12], 2.63% (inactive) and 4.55% (inactive).

Regarding `CCCCOCCOP(=O)(OCCOCCCC)OCCOCCCC`, the outcome in [4] was inactive. In addition, the Potency entry in [1], in [5], in assay [6], in [8] and in [9] was “inactive” in each case. Further, the max response in [7] is 25%.

Consider `C=CC(=C)C`, for which the Potency entry in assay [5], in assay [6], in [8] and in [9] was “inactive” in each case. Besides, the call in [11] and in assay [13] was inactive. Moreover, the figures for the max response in assay [7] and in assay [12] were -16.7% and 11% (inactive), respectively.

On to `CCSC(=O)Cl`, for which the call in assay [4], in assay [11] and in [13] was inactive. The Potency result in assay [5], in assay [6] and in assay [9] was “inactive” in each case. Also, the max response in assay [12] was 4.31% (inactive).
